FLuc modulator = firefly luciferase modulation, counter-screen for miR-21 project | 360,000 compounds, 6.9% hits | P08659 | purified FLuc, Km substrates, luminescence inhibition | Potency, µM (highest dose often 57.5 µM), for inactives: at the highest dose activity change, negative = inhibition, usual class: inhibitors;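 note: plate controls were vehicle for no effect and reference inhibitor for full effect; nearly all actives have a fitted effect of over 55% in size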
Target sequence (P08659 whole entry, looked up): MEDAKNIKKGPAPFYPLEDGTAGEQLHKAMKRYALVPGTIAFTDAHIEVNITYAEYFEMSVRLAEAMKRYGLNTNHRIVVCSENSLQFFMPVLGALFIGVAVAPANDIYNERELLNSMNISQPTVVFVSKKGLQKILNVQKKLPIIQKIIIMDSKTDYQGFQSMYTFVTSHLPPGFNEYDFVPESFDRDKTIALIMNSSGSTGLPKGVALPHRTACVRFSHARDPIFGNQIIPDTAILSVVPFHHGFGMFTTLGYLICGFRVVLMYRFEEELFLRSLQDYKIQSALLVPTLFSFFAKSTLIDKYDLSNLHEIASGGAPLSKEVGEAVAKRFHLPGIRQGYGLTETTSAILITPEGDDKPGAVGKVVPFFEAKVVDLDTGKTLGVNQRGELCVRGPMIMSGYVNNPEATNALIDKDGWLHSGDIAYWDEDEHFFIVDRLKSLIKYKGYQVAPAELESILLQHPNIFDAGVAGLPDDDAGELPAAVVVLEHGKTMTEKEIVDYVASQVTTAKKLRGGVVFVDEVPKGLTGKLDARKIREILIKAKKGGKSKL
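Biochemical qHTS of compounds, final roughly 60 µM downward over six points, against 10 nM purified firefly luciferase using Km concentrations of substrates (10 uM D-luciferin, 10 uM ATP) in Tris acetate pH 7.5 buffer; luminescence output.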
SMN2 splice up = increases expression of the SMN2 splice variant | HEK293 SMN2-luciferase splicing reporter, luminescence, 30-36 h | Potency, µM (top dose mostly 46.1 µM), inactives show at the highest dose activity change, positive = activation, most hits filed as activators | 210,000 compounds, 2.8% hits | AID 1458; note: % of control where 0% means no effect; nearly all actives have a fitted effect of over 55% in size
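HEK293 cells carry an SMN2 […]–luciferase reporter in which exon 7 inclusion puts luciferase in frame. Cells were plated 10-12 h before compound addition, then incubated 30-36 h at 37C. ONE-Glo luminescence was read; sodium butyrate at 4.5 mM final served as control.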
NPC1 promoter act = activators of NPC1 promoter. Potency, µM (titrated, usually from 9.22 µM), for inactives: at the top dose activation, hits mostly activators. Huh7 NPC1 promoter luciferase reporter, 24 h. 320,000 compounds, 2.4% hits; note: % of control where 0% means no effect; nearly all actives have a fitted effect of over 60% in size
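NPC1 promoter–luciferase Huh7 cells; 24 h compound; luminescence.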
Rab9 promoter act = activators of Rab9 promoter. Huh7 Rab9 promoter-luciferase reporter, luminescence, 24 h. Potency, µM (top dose mostly 9.22 µM), for inactives: top-dose activation, negative = inhibition, actives largely listed as activators. 320,000 compounds, 2.8% hits; note: % of control where 0% means no effect; nearly all actives have a fitted effect of over 60% in size
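Quantitative HTS format; Huh7 Rab9-luciferase reporter cells (1500/well) receive compound 2 h post-plating, incubate 24 h at 37 °C, then get luciferase reagent for 10 min before luminescence reading.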
p53 reactivation = restores transcriptional activity of mutant p53 | H1299 p53-A138V BP100-luciferase reporter, luminescence, 24 h | Potency, µM (doses to about 92.2 µM), without a hit: at the highest dose activity change, positive = activation, most hits filed as activators | 320,000 compounds, 0.063% hits | AID 504706; note: % of control where 0% means no effect; nearly all actives have a fitted effect of over 45% in size
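p53-null H1299 cells stably carrying temperature-sensitive p53-A138V and a BP100-luciferase reporter were pinned with compounds (4-point, 1:5 series) and held 24 hrs at 37 deg C. Luminescence was read 10 min after detection reagent.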
ELG1 genotox = induces genotoxicity in HEK293T cells with luciferase-tagged ELG1. HEK293T ELG1-luciferase reporter, luminescence, 16 h. Potency, µM (top dose mostly 46 µM), inactives show top-dose activity change, positive = activation, actives largely listed as activators. 330,000 compounds, 1.3% hits. AID 504466; note: % of control where 0% means no effect; nearly all actives have a fitted effect of over 60% in size
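Genotoxicity was scored as increased ELG1-luciferase reporter signal, measured by ONE-Glo luminescence (30 min, room temperature). Compound or vehicle exposure of the HEK293T reporter cells lasted 16 hr at 37°C.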
An asterisk follows results filed as active; ? = inconclusive; / = not tested or not shown; [ ] = dose if it differs, or a comment. An excerpt weighted towards active compounds, which were near 7.4% of everything screened. Calls come from the whole dose curve; as a rule, active = well fitted curve in the direction sought with a large enough effect; inconclusive = small, poorly fitted or top-dose-only effect, or another doubt; inactive = no such curve, though single readings can be large; an effect the other way counts as inactive or inconclusive. Potency is the fitted concentration of half-maximal effect.

SMILES	FLuc modulator	SMN2 splice up	NPC1 promoter act	Rab9 promoter act	p53 reactivation	ELG1 genotox
O=C(c1cc(COc2c(F)cccc2F)on1)N1CCCCCC1	?	/	?	2.82µM*	4.7%	?
Cc1cccnc1Nc1nc(-c2ccc(O)c(O)c2)cs1	16.9µM*	3.4%	1.4%	?	?	5.17µM*
O=C(O)c1ccccc1NS(=O)(=O)c1ccc(NN=Cc2ccc(F)cc2)c([N+](=O)[O-])c1	/	/	/	/	0.8%	0.6%
Cc1nc(NC(=O)CN2CCOCC2)sc1-c1ccccc1	?	8.1%	?	?	?	11.8%
COc1ccc(OCc2nc3ccccc3[nH]2)cc1	3.38µM*	11.2µM*	1.58µM*	0.562µM*	?	1.84µM*
O=c1c2ccccc2nc2n1CCO2	-1.5%	/	-1.0%	0.3%	-0.4%	0.3%
COC(=O)CC(NC(=O)c1ccc(C)cc1)c1ccc2c(c1)OCO2 (stereo not given)	0.4%	-23.7%	-2.5%	-4.5%	-3.7%	0.3%
Cc1cccnc1NC(N)=S	-4.9%	12.8%	0.6%	1.3%	-1.4%	0.7%
C/C(=N\Nc1nc2c(s1)CCCC2)c1ccccc1	1.07µM*	11.2µM*	?	3.55µM*	?	?
CC(c1ccco1)N(C(=O)c1ccccc1NS(=O)(=O)c1ccc(Cl)cc1)c1ccccn1 (stereo not given)	-1.4%	1.9%	3.3%	1.2%	5.7%	-0.6%
COc1cccc(OCc2cc(C(=O)NCCc3cccc(C)n3)no2)c1	2.5%	/	-3.1%	-1.7%	-0.2%	-0.2%
COC(=O)c1cc2sc(C)cc2n1CC(=O)Nc1cccc(SC)c1	-6.6%	-6.6%	/	/	/	/
O=C1CS/C(=N/N=C/c2cccs2)N1Cc1ccc(F)cc1	-0.1%	/	-1.7%	0.6%	-1.2%	-4.0%
Cn1c(N=Nc2ccccc2)nc2ccccc21	0.477µM*	0.631µM*	0.708µM*	0.398µM*	/	1.16µM*
Cc1ccc2c(CN3CCC(C)CC3)cc(=O)oc2c1	7.57µM*	14.1µM*	3.55µM*	1.78µM*	?	4.61µM*
O=C(CNC(=O)c1ccco1)OCc1c(F)cccc1Cl	15.1µM*	18.8%	1.3%	-8.5%	-4.7%	3.9%
CCCn1c(N)c(C(=O)CSc2n[nH]c(-c3ccc(C)cc3)n2)c(=O)[nH]c1=O	1.7%	/	-1.4%	-3.7%	-3.4%	?
Cc1ccc(NC2=CC(=O)CC(C)(C)C2)cc1Cl	2.6%	/	1.5%	-2.9%	3.3%	-4.6%
COc1ccc(NC(=O)O/N=C/c2ccc(Br)cc2)cc1	26.9µM*	/	9.6%	-0.2%	4.9%	3.4%
Clc1ccc(-c2cn3ncsc3n2)cc1	12µM*	-1.5%	/	/	/	/
O=C(CSc1ncc2c(n1)-c1ccc(Cl)cc1N(Cc1ccccc1)S2(=O)=O)Nc1ccccc1C(F)(F)F	-0.8%	/	/	/	/	/
COc1ccc(OC)c(CCNc2ncnc3onc(-c4ccc(F)cc4)c23)c1	-10.7%	/	/	/	/	/
CCc1cccc(NC(=O)c2oc3ccc4c(c3c2C)C(=O)CC(C)(C)O4)c1	0.849µM*	/	/	/	/	/
CS(=O)(=O)c1ccc2nc(NC(=O)C3COc4ccccc4O3)sc2c1 (stereo not given)	10.7µM*	/	25.6%	21.9%	?	6.0%
O=C(O)c1ccc(-c2nc(-c3ccc(Cl)c(Cl)c3)cs2)cc1	13.5µM*	128.6%	3.16µM*	?	7.5%	-0.2%
SMILES	FLuc modulator	SMN2 splice up	NPC1 promoter act	Rab9 promoter act	p53 reactivation	ELG1 genotox
CC(=O)/C(N=Nc1ccc2c(c1)OCO2)=C(\C)O	21.3µM*	14.1µM*	2.82µM*	3.55µM*	?	?
O=C(O)c1cccc(NC(=O)c2cccc(S(=O)(=O)Nc3cccc(F)c3)c2)c1	?	-1.1%	/	/	/	/
Cc1c(Cl)cccc1NC(=O)c1cccc(OC(F)F)c1	?	-7.8%	17.8%	18.6%	12.5%	5.0%
CC(C)(C)c1ccc(C(=O)Nc2ccc(Cl)cc2)cc1	?	3.55µM*	2.82µM*	1.41µM*	?	?
COc1ccc(-c2cc(=O)oc3c4c(ccc23)OCN(Cc2cccc(OC)c2)C4)cc1	-7.8%	-4.2%	/	/	/	/
CCSc1nnc(NC(=O)c2ccc3ccccc3n2)s1	12µM*	14.1µM*	?	?	?	?
Cc1ccc(NC(=O)CSc2nnc(NC(=O)C3CC3)s2)cc1	-0.1%	/	1.4%	4.2%	5.5%	?
CCc1ccc(C(=O)CN2C(=O)NC3(CCOc4ccccc43)C2=O)s1 (stereo not given)	16.9µM*	/	-2.7%	1.4%	-8.5%	0.7%
N/C(=N\OC(=O)Cc1cccs1)c1ccc(Br)cc1	19µM*	2.0%	-1.7%	15.9%	?	?
O=C(CCCCCN1C(=O)c2cccc3cccc(c23)C1=O)NC1CCS(=O)(=O)C1 (stereo not given)	15.1µM*	/	-4.9%	-2.2%	0.9%	5.3%
O=C(Nc1cccc(C(F)(F)F)c1)c1cc(-c2ccc(F)cc2)on1	?	11.1%	-0.7%	-2.8%	?	?
Cn1c(NCc2c[nH]c3ccccc23)nc2ccccc21	9.53µM*	11.2µM*	2.24µM*	2µM*	?	17.5%
Cc1cc2nn(-c3ccccc3)nc2cc1NC(=O)COc1ccc(Cl)cc1	0.7%	10.7%	/	/	/	/
CC(C)(C)[C@@H]1COC(=O)[C@H](Cc2ccc(F)cc2)CC/C=C\C[C@@H](CC(=O)NCCO)C(=O)N1	/	/	/	/	-3.1%	2.4%
CCc1ccc(N2CCn3c2nc2c3c(=O)n(Cc3c(F)cccc3Cl)c(=O)n2C)cc1	-1.3%	/	/	/	/	/
CCC1CN(C(=O)C2CCN(S(=O)(=O)c3c(C)noc3/C=C/c3ccc(C)cc3)CC2)c2cc(C)ccc2O1 (stereo not given)	0.0%	/	/	/	/	/
Cc1ccc(-c2nc(SCCOc3ccccc3C)n3[nH]c(=O)cc3n2)cc1	-2.4%	/	/	/	/	/
CCCC1c2c(ccc3ccccc23)Oc2ccc3ccccc3c21	/	-14.4%[9.22 µM]	/	/	/	/
Cc1cccc(NC(=O)c2cc(-c3ccc4c(c3)OCCO4)on2)c1	0.19µM*	/	/	/	/	/
Cc1nn(-c2ccc(N3CCCC3)nn2)c(C)c1CCC(=O)N1CCN(c2ccccc2F)CC1	-11.3%	/	/	/	/	/
